In the library only some 5.2% were active in any assay of this set; here they are far more common.
PLK1 PBD inh: inhibitors of human PLK1 polo-box domain binding; P53350; Plk1 PBD binding of FITC phosphopeptide, fluorescence polarization; Potency, µM, most hits filed as inhibitors; 2.8% of 360,000 active; AID 720504; note: series mostly up to about 57 µM; nearly all actives have a fitted effect of over 65% in size
mIDH1 inhibitor: inhibitors of human mutant IDH1 R132H; IDH1-R132H enzyme, NADPH consumption, diaphorase/resazurin fluorescence; Potency, µM (highest dose often 76.6 µM), hits mostly inhibitors; 0.093% of 390,000 active; AID 602179; note: nearly all actives have a fitted effect of over 65% in size
Target sequence (O75874 whole entry R132H, stated change not applied): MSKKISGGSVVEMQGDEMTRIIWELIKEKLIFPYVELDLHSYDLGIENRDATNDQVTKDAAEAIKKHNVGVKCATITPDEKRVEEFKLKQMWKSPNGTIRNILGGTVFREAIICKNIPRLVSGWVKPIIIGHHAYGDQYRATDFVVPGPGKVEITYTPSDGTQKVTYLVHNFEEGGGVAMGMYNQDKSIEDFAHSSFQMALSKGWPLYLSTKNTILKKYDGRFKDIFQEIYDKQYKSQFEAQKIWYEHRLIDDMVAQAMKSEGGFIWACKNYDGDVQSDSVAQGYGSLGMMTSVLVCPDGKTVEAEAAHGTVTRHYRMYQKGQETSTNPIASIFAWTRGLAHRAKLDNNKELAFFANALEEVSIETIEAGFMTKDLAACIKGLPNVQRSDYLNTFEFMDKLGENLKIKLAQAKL
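IDH1-R132H (0.5 ug/mL dispensed) in pH 7.5 Tris buffer was preincubated 30 min with compound, then given a substrate mix of 0.016 mM NADPH and 2 mM alpha-KG for 80 min at room temperature; remaining NADPH was read by diaphorase/resazurin fluorescence.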
VDR inh: inhibitors of human vitamin D receptor | 0.93% of 400,000 active | AID 504847 | Potency, µM, most hits filed as inhibitors | P11473 | VDR-SRC2-3 peptide fluorescence polarization, 2 h
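Reagent solutions, kept cold and dark, are dispensed first; compounds are then pinned in at 23 nl, plates briefly spun, and incubated 2 h at ambient temperature. Inhibition of VDR–SRC2-3 peptide binding is read by fluorescence polarization.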
TrxR1 substrate: substrates of rat thioredoxin reductase 1; O89049; purified TrxR1 substrate turnover, NADPH consumption readout; Potency, µM (titrated, usually from 114 µM); 0.01% of 390,000 active; note: nearly all actives have a fitted effect of over 50% in size
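Rat TrxR1, dispensed at 90 nM, was prereduced with 400 uM NADPH (final) for 5 min at ~22 deg C, then incubated with compound 15 min before 400 uM selenite. A first-read NADPH fluorescence drop versus no-compound background flagged substrates.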
Sfp PPTase inh: inhibitors of Bacillus subtilis Sfp phosphopantetheinyl transferase | Q9F4F7 | Biochemical Sfp PPTase activity, qHTS | Potency, µM, usual class: inhibitors | 3.5% of 310,000 active | AID 1490;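 note: the enzyme is Sfp with the accession as filed and its product quenches rhodamine fluorescence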
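Fluorescence-quenching assay with 15 nM Sfp, 5 uM rhodamine-CoA and 12.5 uM BHQ-2-labelled ybbR peptide in pH 7.6 Hepes/MgCl2 buffer. Enzyme was pre-incubated with compound for 15 min at room temperature. Rate was taken from the 30-min fluorescence change (525/598 nm).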
TrxR1 inh: inhibitors of rat thioredoxin reductase 1 | O89049 | recombinant rTrxR1, NADPH fluorescence consumption, selenite substrate | Potency, µM (top dose mostly 114 µM), most hits filed as inhibitors | 1% of 390,000 active; note: nearly all actives have a fitted effect of over 65% in size
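Rat TrxR1 (90 nM in the dispensed reagent) was pre-reduced with 400 uM NADPH for 5 min at room temperature, then incubated with compound for 15 min. After 400 uM selenite was added, NADPH fluorescence (Ex 340/Em 450 nm) was followed for 8 min.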
Of the large screens only hits and unclear results are named; the others gave an inactive call. Calls come from the whole dose curve; as a rule, active = well fitted curve in the direction sought with a large enough effect; inconclusive = small, poorly fitted or top-dose-only effect, or another doubt; inactive = no such curve, though single readings can be large; an effect the other way counts as inactive or inconclusive.

CCCCCCC(=O)OCC(=O)c1ccc2c(c1)NC(=O)CO2	PLK1 PBD inh 9.5µM
CCCCC(=O)NC(c1ccc(Cl)cc1Cl)c1ccc2cccnc2c1O (configuration not stated)	PLK1 PBD inh 3.4µM, VDR inh inconclusive
O=c1c2ccccc2nc2n1CC/C2=C/N1CCN(c2cccc(C(F)(F)F)c2)CC1	Sfp PPTase inh 31.6µM, TrxR1 inh 14.1µM
C[C@@H]1CN([C@@H](C)CO)C(=O)Cc2cc(NC(=O)Nc3ccc4c(c3)OCO4)ccc2O[C@@H]1CN(C)C(=O)NC1CCCCC1	none (no result: Sfp PPTase inh)
CC[C@H](C)[C@H](NC(=O)[C@H](CC(C)C)NC(=O)[C@H](CO)NC(=O)[C@H](CCC(=O)O)NC(=O)[C@H](CC(C)C)NC(=O)[C@H](Cc1ccc(O)cc1)NC(=O)[C@H](CCCCN)NC(=O)[C@H](CCCCN)NC(=O)[C@H](C)NC(=O)[C@H](CO)NC(=O)[C@H](CC(C)C)NC(=O)[C@H](CCC(N)=O)NC(=O)CNC(=O)[C@H](CC(C)C)NC(=O)[C@H](CC(C)C)NC(=O)[C@H](CCCNC(=N)N)NC(=O)[C@H](CO)NC(=O)[C@H](Cc1ccccc1)NC(=O)[C@H](CC(=O)O)NC(=O)[C@H](CO)NC(=O)[C@@H](NC(=O)[C@H](Cc1ccccc1)NC(=O)[C@@H](NC(=O)CNC(=O)[C@H](CC(=O)O)NC(=O)[C@H](C)NC(=O)[C@@H](N)Cc1cnc[nH]1)C(C)C)[C@@H](C)O)C(N)=O	none (no result: PLK1 PBD inh, mIDH1 inhibitor, TrxR1 substrate, TrxR1 inh)
Cc1nn(C)cc1C(C)NCc1c(C(=O)N2CCCCCCC2)nc2ccc(Cl)cn12 (configuration not stated)	none
CCCCNC(=O)CCCN1C(=O)c2ccccc2Sc2ncccc21	none (no result: PLK1 PBD inh, Sfp PPTase inh)
CCC(=O)Nc1cc(Cl)ccc1C(=O)O	none
COc1cc(Br)cc(Br)c1OCC(=O)N/N=C/c1c(C)n(C)n(-c2ccccc2)c1=O	none
N#C/C(=C\c1cc([N+](=O)[O-])ccc1Cl)C(N)=O	PLK1 PBD inh inconclusive, VDR inh inconclusive
COc1cc(OC)c(/C=C/c2ccc3ccccc3n2)c(OC)c1	none (no result: PLK1 PBD inh, mIDH1 inhibitor, VDR inh, Sfp PPTase inh)
Cc1cccc(N2CCN(C(=O)Cn3ncc4c3-c3ccccc3OC4)CC2)c1C	none (no result: PLK1 PBD inh, Sfp PPTase inh)
Clc1ccc(Cn2c(/C=C/c3ccco3)nc3ccccc32)cc1	Sfp PPTase inh 40µM, TrxR1 inh 45µM
CCOC(=O)c1sc(NC(=O)CSc2nc(C)cc(-c3ccccc3)n2)c(C#N)c1C	Sfp PPTase inh 8.9µM
Cc1ccc(NC(=O)Nc2cccs2)cc1	Sfp PPTase inh 18µM
Oc1ccc(-c2nc3ccccc3s2)cc1	none
COC(=O)c1ccccc1Nc1cc(C)nc2nc(C)nn12	PLK1 PBD inh 21µM, VDR inh inconclusive
Cc1cc(C)nc(SCC(=O)N/N=C/c2cccc([N+](=O)[O-])c2)n1	PLK1 PBD inh 21µM, VDR inh 79µM
Cc1ccc(SCC(=O)Nc2ccc3oc(-c4cccc(C)c4)nc3c2)cc1	none (no result: PLK1 PBD inh, mIDH1 inhibitor, Sfp PPTase inh)
Cc1ccc(-n2ncc(C(=O)NC3CCN(Cc4ccccc4)CC3)c2C2CCN(C(=O)OC(C)(C)C)CC2)cc1C	none (no result: PLK1 PBD inh, Sfp PPTase inh)
O=C1C=CC(=O)N1c1ccc(O)cc1	PLK1 PBD inh 16.8µM, VDR inh 25.1µM, Sfp PPTase inh 12.6µM, TrxR1 inh 1.26µM
Cc1cc(C)nc(NS(=O)(=O)c2ccc(N=Cc3c(C)[nH]n(-c4ccccc4)c3=O)cc2)n1	PLK1 PBD inh 26.7µM, VDR inh inconclusive

Assay outcomes from PubChem.
